Reference: PubChem BioAssay AID588456 (National Center for Advancing Translational Sciences (NCATS), 2011)
About 55 (0.01%) of roughly 390,000 compounds were called active. Calls come from the whole dose curve; as a rule, active = well fitted inhibition curve with a large enough effect; inconclusive = small, poorly fitted or top-dose-only effect; inactive = no such curve, though single readings can be large or run the other way. Not all results are given here.

Biological target: Thioredoxin reductase 1, cytoplasmic (Rattus norvegicus) (UniProt O89049)
Sequence (O89049 whole entry, looked up): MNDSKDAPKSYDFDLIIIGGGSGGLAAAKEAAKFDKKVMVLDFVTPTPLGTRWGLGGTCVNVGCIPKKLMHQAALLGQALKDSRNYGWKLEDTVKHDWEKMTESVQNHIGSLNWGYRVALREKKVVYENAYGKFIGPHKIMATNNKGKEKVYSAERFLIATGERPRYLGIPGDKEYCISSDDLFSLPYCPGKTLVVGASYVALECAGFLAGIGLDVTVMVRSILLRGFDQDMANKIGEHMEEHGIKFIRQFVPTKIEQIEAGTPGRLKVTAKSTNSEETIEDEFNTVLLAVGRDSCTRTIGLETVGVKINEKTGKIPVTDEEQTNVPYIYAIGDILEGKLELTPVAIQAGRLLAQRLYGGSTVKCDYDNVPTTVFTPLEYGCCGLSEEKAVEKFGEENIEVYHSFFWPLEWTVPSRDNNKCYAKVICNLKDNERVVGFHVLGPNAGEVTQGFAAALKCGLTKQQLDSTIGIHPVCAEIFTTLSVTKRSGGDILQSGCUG
Experiment: qHTS Assay for Substrates of Mammalian Selenoprotein Thioredoxin Reductase 1 (TrxR1): qHTS; note: nearly all actives have a fitted effect of over 50% in size
Settings: purified TrxR1 substrate turnover, NADPH consumption readout; series mostly up to 114 µM
Description: The selenoprotein thioredoxin reductase (TrxR; EC 1.8.1.9) is a FAD containing homodimeric pyridine nucleotide-disulfide oxidoreductase with many cellular roles. Together with NADPH and its prime substrate thioredoxin (Trx), the enzyme forms the core of the Trx system. The mammalian Trx system exerts a wide spectrum of functions including redox regulation, antioxidant defense, regulation of transcription factors as well as support of cell growth and replication. Many of these functions involve the reduction of Trx, which may subsequently reduce a number of different substrates including ribonucleotide reductase, peroxiredoxins or NFkB. Mammalian TrxR itself also has a broad substrate specificity, reducing both protein and non-protein substrates, including low molecular weight compounds such as dehydroascorbate, lipoic acid, ubiquinone, and juglone. In addition, several drugs in clinical use for anticancer treatment are indeed known to target TrxR1.
This BioAssay is a validation of an NADPH fluorescence-based, dual-purpose qHTS rTrxR1 assay designed to find potential inhibitors and substrates of rTrxR1. For this particular BioAssay, actives are potential substrate. See related BioAssay for inhibition data deposition.
NIH Molecular Libraries Probe Production Network [MLPCN]
NIH Chemical Genomics Center [NCGC]
Assay Provider: Elias Arner, Karolinska Institute
Assay protocol: 2 uL of reagents (buffer in column 4 as negative control and 90 nM rTrxR1 in columns 1-3 and 5-48) were dispensed into Greiner black solid-bottom 1,536-well assay plates, followed by 1 uL of NADPH (400 uM final concentration) to each well. The plates were centrifuged at 1000 rpm for 15 seconds and subsequently incubated for 5 min at room temperature (~22 deg C) to allow for rTrxR1 reduction. Compounds (23 nL) were then transferred via Kalypsys pin tool equipped with 1536-pin array (10 nL slotted pins, V&P Scientific, San Diego, CA). In addition, a duplicate 2-fold serial dilution of the control compounds auranofin, a known gold-based TrxR1 inhibitor, and juglone (5-hydroxy-1,4-naphthoquinone), a natural TrxR1 substrate, were pin-transferred to columns 2 and 3, respectively. After incubation for 15 min at room temperature (~22 deg C), 1 uL of selenite (400 uM final concentration) were dispensed to each well. The plate was immediately transferred to a ViewLux high-throughput CCD imager (PerkinElmer), wherein kinetic measurements of NADPH fluorescence (Ex 340 nm, Em 450 nm) were acquired (8 minute kinetic read, see Table 1). Read 1 was utilized to assess the capacity of a compound to serve as an rTrxR1 substrate, i.e. a decrease in NADPH fluorescence compared to the no-compound background is an indication of a substrate behavior for that particular compound. For inhibitory activity of a compound, delta values, computed as the difference in fluorescence intensity between the first and last reads of an 8-minute time kinetic window, were used. All reagents were diluted in an assay buffer consisting of 50 mM Tris-HCl, pH 7.5, 2 mM EDTA, and 0.01% Tween-20.
Throughout the screen, reagent bottle and all liquid lines were made light-tight to minimize reagent degradation. All screening operations were performed on a fully integrated robotic system (Kalypsys, San Diego, CA) containing one RX-130 and two RX-90 anthropomorphic robotic arms (Staubli, Duncan, SC). Library plates were screened starting from the lowest and proceeding to the highest concentration, and a 'double-pinning' step of the highest concentration was required to access higher concentrations of compounds. Vehicle-only plates, with DMSO being pin-transferred to the columns 5-48, were inserted uniformly at the beginning and the end of each library in order to monitor and record any shifts in the background, which can be affected by reagent dispensers or loss in enzyme activity over time. […]
% is set by controls: 0 for no effect and ±100 for the full control effect.

Activity change, negative = substrate turnover, inactive:
Nc1ccc(/C=C/c2ccnc3ccccc23)c([N+](=O)[O-])c1 7.22% [at 0.0914 µM], O=C(CCCn1c(=O)c2cccn2c2cccnc21)NCc1ccc(F)cc1, Cc1ccc(S(=O)(=O)N2CCN(c3nc(-n4cnc5ccccc54)nc4ccccc34)CC2)cc1, CSc1n[nH]c(-c2ccco2)n1, CN(C)c1ccc(/C=C2\C=Cc3ccccc32)cc1Br, O=C(Nc1ccc2nc(SCCOc3ccccc3)sc2c1)c1ccco1, Cn1nnnc1SCCCNCc1cccc(OCc2ccc(Cl)cc2)c1, COc1ccc(/C=C/c2ccccn2)cc1OC, Cc1csc(NCC(=O)c2c[nH]c3ccccc23)n1, Nc1nc(N)c(N=O)c(N)n1, OC(CBr)C[n+]1cccc2cc(Br)ccc21 (stereo not drawn), O=C(c1cnn2c1NC(=C1CC1)C=C2C(F)F)N1CCc2ccccc2C1, Cc1cccc(CN2Cc3cccc4c3[C@H](C=CC4)CC2=S)c1, Cc1cc[n+](C2CCCCC2)cc1, COc1cccc(Nc2nc3ccccc3c3nncn23)c1, CC(NC(=O)c1cc(Sc2ccc(F)cc2F)nc2ccccc12)c1ccccc1 (stereo not drawn), Cc1ccc2cccc(NC(=O)c3ccc(OC(C)C)cc3)c2n1, CCc1ccc(Sc2cc(C(=O)NCCCOC(C)C)c3ccccc3n2)cc1, Nc1ncnc2c1c(I)cn2[C@@H]1C[C@H](N)[C@@H](O)[C@H]1O, Cc1ccc(NC(=O)c2cc3cc(C)ccc3n2C)cc1, O=C1COc2ccc(-c3csc(-c4ccc(Cl)cc4)n3)cc2N1, CC(C)(C)c1ccc(C(=O)C[n+]2cccc3cc(Cl)ccc32)cc1, OC(Cc1ccc2ccccc2n1)c1ccc(Cl)c(Cl)c1 (stereo not drawn), CO[C@H]1O[C@@H]2O[C@@]3(C)CC[C@@H]4[C@@H](C)CC[C@@H]([C@H]1C)[C@@]24OO3, CCOC(=O)c1cc(-c2ccccc2)n(-c2cccc(C(=O)Nc3cc(OC)cc(OC)c3)c2)c1C, CCOC(=O)c1c(C)[nH]c(CCC(=O)Nc2ccc(OC)c(OC)c2)c1C, CCc1ccccc1NC(=O)Cn1c(=O)n(-c2cccc(C)c2)c(=O)c2c1c1cc(OC)ccc1n2C, CN(CCC#N)c1ccc(C=O)cc1, COc1ccccc1N1CCN(C2C(=O)c3ccccc3N2C(C)=O)CC1 (stereo not drawn), CCOc1ccc(NC(=O)C(CC(C)C)N2Cc3ccccc3C2=O)cc1 (stereo not drawn), CN(C)CCCn1c(-c2ccc(Cl)cc2)csc1=Nc1ccccc1, CC1(C)CCc2cc(S(=O)(=O)N3CCN(c4nc(-c5cccs5)nc5ccccc45)CC3)ccc2O1, C=C1C=C(C)n2ncc(C(=O)Nc3ccccc3O)c2N1, COC(=O)C1=C(C(=O)OC)[C@@H]2N(Cc3ccccc3)c3ccccc3[C@@]23C[C@@H](C(=O)OC)N(S(=O)(=O)c2ccc(C(F)(F)F)cc2)C3=N1, CCOc1ccc(N2CC(C)Cn3c2nc2c3c(=O)n(Cc3c(F)cccc3Cl)c(=O)n2C)cc1 (stereo not drawn), C=C1C=C(C(F)F)n2ncc(C(=O)NCCc3ccccc3OC)c2N1, Cc1ccc(NC(=O)C(Cc2ccccc2)NS(=O)(=O)c2ccc3c(c2)oc(=O)n3C)cc1C (stereo not drawn), CCOc1ccc(Nc2ncnc3scc(-c4ccc(OC)cc4)c23)cc1, COc1cccc(CNCCSc2nnnn2C)c1OCc1ccccc1Cl 8.42% [at 11.4 µM], Cc1ccc(Cn2cnc3c(cnn3C(C)(C)C)c2=O)c(F)c1, COc1cc(C(=O)Nc2ccc(OCc3cc(=O)n4ccc(C)cc4n3)cc2)cc(OC)c1OC, CC1CCCN(c2nc3c(S(=O)(=O)c4ccc(C(C)C)cc4)nnn3c3ccsc23)C1 (stereo not drawn), Cc1[nH]c2ccccc2c1C(=O)C(=O)N(C)c1ccccc1, CN(CC(=O)Nc1ccccc1F)S(=O)(=O)c1ccc2c(c1)c(=O)n(C)c(=O)n2C, COc1ccccc1CNC(=O)C(=O)NCC(c1ccco1)S(=O)(=O)c1ccc(F)cc1 (stereo not drawn), CCOc1ccccc1CNC(=O)C1CCCN(S(=O)(=O)c2ccc3c(ccn3C)c2)C1 (stereo not drawn), CN(Cc1ccccc1)c1ccc(/C=C/c2ccnc3ccccc23)cc1, Oc1ccccc1-c1nc(/C=C/c2ccc(F)cc2)no1, CC(C)Cn1c(-c2ccc(S(=O)(=O)N3CCOCC3)cc2)csc1=Nc1cc(Cl)ccc1Cl, COc1cc(OC)c(OC)cc1/C=C1\C=Cc2ccccc21 6.44% [at 0.0914 µM], Cc1cccc(C(=O)N2CCc3cc(CNC(=O)Cc4ccc(F)cc4)ccc32)c1, Cc1nnc(SCC(=O)NCc2ccccc2Cl)c2nn(-c3ccccc3)c(C)c12, Brc1cccc[n+]1Cc1cccc(C[n+]2ccccc2Br)c1, COc1cc2[nH]c(=O)n(Cc3ccc(C(=O)NCc4ccc(C)cc4)cc3)c(=O)c2cc1OC 3.98% [at 2.29 µM], CN(C)c1ccc(/C=N\Nc2ccc([N+](=O)[O-])cc2[N+](=O)[O-])cc1Cl, COc1cc2nc(Cl)nc(NC3CC3)c2cc1OC, Cc1nnc(C)n1-c1ccc(C(=O)Nc2cccc(Br)c2)cc1, Cc1ccc(C=O)cc1Cl, Cc1ccc(-c2nnc3ccc(SCC(N)=O)nn23)cc1, CN(C)c1ccc(C=Nc2ccc(/C=C/c3ccnc4ccccc34)cc2)cc1, Cc1nnc(NCc2ccccc2)c2c1nnn2Cc1ccc(F)cc1, CN(C)c1ccc(/C=C/c2sc3ccccc3[n+]2CCCCBr)cc1, CC(C)(C(=O)NO)c1ccccc1, O=C1O/C(=C\c2ccc(O)cc2)C(O)=C1c1ccc(O)cc1, NC1CCN(O)C1=O (stereo not drawn), C=COC(=O)N1CCN(/[N+]([O-])=N/Oc2ccc([N+](=O)[O-])cc2[N+](=O)[O-])CC1 10.5% [at 0.457 µM], O=C(O)c1c(Br)c(Br)c(Br)c(Br)c1C1c2ccc(O)cc2Oc2cc(O)ccc21, O=C(NCCCO)C(=O)Nc1c2c(nn1-c1ccc(F)cc1)CSC2, C(=Nc1ccc(/C=C/c2ccnc3ccccc23)cc1)c1cc2c3c(c1)CCCN3CCC2, Cc1ccc2nc3c(cc(C(=O)NC4CCCCC4)c(=N)n3C(C)C)c(=O)n2c1, Cc1ccc(CN(C(=O)COc2ccc(Cl)cc2C)C2CCS(=O)(=O)C2)o1 (stereo not drawn), CCOc1n[nH]c(-c2ccccc2)n1, COc1ccc(CCNC(=O)CCCCn2c(=O)c3ccccc3n(Cc3ccccc3C)c2=O)cc1OC, CS(=O)c1ccc(/C=C2\C=Cc3ccccc32)cc1 (stereo not drawn) 1.35% [at 0.0914 µM], COc1ccccc1NC(=O)C1=C(C)Nc2ncnn2C1c1sccc1C (stereo not drawn), Cc1ccc(C2C=C(c3ccc(Cl)cc3)Nc3nc(NC(=O)CCC(=O)O)nn32)cc1 (stereo not drawn), C/C=C/NNC(=O)Cc1ccc(OC)cc1, CCOC(=O)c1ccc(NC(=O)CCS(=O)(=O)c2ccc3c(c2)oc(=O)n3C)cc1, COCCCNC(=O)c1ccc(NC(=O)c2nsc3ccccc23)cc1, CC1(C)C=Cc2c(ccc(C(=O)/C=C/c3ccccc3)c2O)O1, CCN(CC)/[N+]([O-])=N/OCOC(=O)Cc1c(C)n(C(=O)c2ccc(Cl)cc2)c2ccc(OC)cc12 12.6% [at 0.457 µM], CC(=O)/C(C)=N/O, COc1ccc(CN(Cc2ccccc2)C(=O)c2ccc(O)cc2)cc1COc1ccc(NC(C)=O)cc1, O=C(CSc1nc2c(c(=O)[nH]1)CN(Cc1ccc(F)cc1)CC2)Nc1ccccc1Cl, O=C(COc1ccccc1)OCc1cc(=O)n2nc(-c3cccs3)sc2n1, Cc1cccc(NC(=O)COC(=O)c2ccccc2OCc2cccc(Br)c2)c1, CN(C)C1=C2C=CC=CC2/C(=C2/C=Cc3ccccc32)C=C1 (stereo not drawn), CSc1nc(-c2ccccc2Cl)nc2c1Cc1c(CO)cnc(C)c1O2, CN(C)c1ccc(/C=C/c2sc3ccccc3[n+]2C)cc1, Cc1cccc(NC(=O)c2ccc3nc(C(C)C)oc3c2)c1C, O=C(Nc1ccccc1C(F)(F)F)c1nc(S(=O)(=O)Cc2ccccc2F)ncc1Cl, CN(C)c1ccc(/C=C/C=C/c2ccnc3ccccc23)cc1, CCCCCCC1(C)NC(c2ccc3c(c2)OCO3)=CC(c2ccccc2O)N1 (stereo not drawn), SCc1nc2ccc(Cl)cc2[nH]1, Cc1ccc2nc(COc3cccc(NC(=O)Nc4ccc(C)c(Cl)c4)c3)cc(=O)n2c1, O=C1C[C@H]2C=CCc3cccc(c32)CN1Cc1ccccc1, O=C1CCC[C@@H]2C[C@@]3(C[C@@H]4CCN1[C@H]24)Nc1ccccc1NC3=NCc1ccccc1, CCCCOc1ccc(CN2C(=O)C(=O)c3cc(Br)cc(C)c32)cc1OC, CCN(CC)c1ccc(/C=C/c2c(C)cnc3ccc(C)cc23)cc1, CCOc1ccc(CCNC(=O)Cn2nc(CC)n3c(cc4sc(CC)cc43)c2=O)cc1OCC, CCC(C)N(c1ccc(/C=C/c2ccnc3ccccc23)cc1)C(C)CC (stereo not drawn), O=C(COc1ccccc1C(=O)Nc1ccccc1)Nc1cccc(F)c1, CCCCOc1ccc(C(=O)NO)cc1
